# Values joined by “and” are separate entries in the source; they are usually repeats but may differ in a detail not shown here. Equal values may be shown once. The whole screen tested about 5,500 compounds, of which about 2,000 (36%) were called active. About 18% were inconclusive and are not listed. No stated cut-off is given here; in the data, active means normalized growth mostly below about 0.91 (no sharp cut-off); inconclusive means no clear call, values can overlap the other calls; inactive means mostly above about 0.92. Some of the results follow.
# Experiment: chemical genetic growth profiling, strain panel (AID 1159580);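 further: tested at 20 µM; growth read once vehicle control cultures reached saturation at 30 °C; 1 = growth at the plate median or of vehicle wells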
# Settings: S. cerevisiae deletion strains, growth OD
compound,measurement,setting,value
O=c1cc(-c2ccccc2)oc2c(O)c(O)ccc12,normalized growth,"locus YAL021C, strain ccr4, stronger effect = lower value",0.913 (inactive)
same,normalized growth,"locus YAL026C, strain drs2, stronger effect = lower value",0.977 (inactive)
same,normalized growth,"locus YAL030W, strain snc1, stronger effect = lower value",0.99 (inactive)
same,normalized growth,"locus YBL061C, strain skt5, stronger effect = lower value",0.995 (inactive)
same,normalized growth,"locus YBR009C, strain hhf1, stronger effect = lower value",0.98 (inactive)
same,normalized growth,"locus YBR021W, strain FUR4, stronger effect = lower value",0.955 (inactive)
same,normalized growth,"locus YBR023C, strain chs3, stronger effect = lower value",0.997 (inactive)
same,normalized growth,"locus YBR171W, strain sec66, stronger effect = lower value",0.964 (inactive)
same,normalized growth,"locus YBR229C, strain ROT2, stronger effect = lower value",0.974 (inactive)
same,normalized growth,"locus YBR231C, strain swc5, stronger effect = lower value",0.98 (inactive)
same,normalized growth,"locus YBR279W, strain paf1, stronger effect = lower value",0.99 (inactive)
same,normalized growth,"locus YCL011C, strain gbp2, stronger effect = lower value",0.984 (inactive)
same,normalized growth,"locus YCL016C, strain dcc1, stronger effect = lower value",0.98 (inactive)
same,normalized growth,"locus YCL029C, strain bik1, stronger effect = lower value",0.956 (inactive)
same,normalized growth,"locus YCL061C, strain MRC1, stronger effect = lower value",0.981 (inactive)
same,normalized growth,"locus YCL069W, strain vba3, stronger effect = lower value",0.985 (inactive)
same,normalized growth,"locus YCR088W, strain abp1, stronger effect = lower value",0.991 (inactive)
same,normalized growth,"locus YDL005C, strain med2, stronger effect = lower value",0.991 (inactive)
same,normalized growth,"locus YDL035C, strain GPR1, stronger effect = lower value",0.863 (inactive)
same,normalized growth,"locus YDL040C, strain nat1, stronger effect = lower value",0.992 (inactive)
same,normalized growth,"locus YDL074C, strain BRE1, stronger effect = lower value",0.808 (inactive)
same,normalized growth,"locus YDL101C, strain DUN1, stronger effect = lower value",0.948 (inactive)
same,normalized growth,"locus YDL185W, strain tfp1, stronger effect = lower value",0.972 (inactive)
same,normalized growth,"locus YDL192W, strain arf1, stronger effect = lower value",0.88 (active)
same,normalized growth,"locus YDR001C, strain nth1, stronger effect = lower value",0.995 (inactive)
same,normalized growth,"locus YDR069C, strain doa4, stronger effect = lower value",0.936 (inactive)
same,normalized growth,"locus YDR101C, strain arx1, stronger effect = lower value",0.973 (inactive)
same,normalized growth,"locus YDR137W, strain rgp1, stronger effect = lower value",0.664 (active)
same,normalized growth,"locus YDR150W, strain NUM1, stronger effect = lower value",0.984 (inactive)
same,normalized growth,"locus YDR159W, strain sac3, stronger effect = lower value",0.971 (inactive)
same,normalized growth,"locus YDR162C, strain NBP2, stronger effect = lower value",0.834 (inactive)
same,normalized growth,"locus YDR195W, strain ref2",1.03 (inactive)
same,normalized growth,"locus YDR297W, strain sur2, stronger effect = lower value",0.988 (inactive)
same,normalized growth,"locus YDR318W, strain mcm21, stronger effect = lower value",0.991 (inactive)
same,normalized growth,"locus YDR334W, strain swr1, stronger effect = lower value",0.942 (inactive)
same,normalized growth,"locus YDR335W, strain msn5, stronger effect = lower value",0.979 (inactive)
same,normalized growth,"locus YDR388W, stronger effect = lower value",0.989 (inactive)
same,normalized growth,"locus YDR392W, strain spt3, stronger effect = lower value",1 (inactive)
same,normalized growth,"locus YDR502C, strain sam2, stronger effect = lower value",0.96 (inactive)
same,normalized growth,"locus YEL003W, strain gim4, stronger effect = lower value",0.983 (inactive)
same,normalized growth,"locus YEL037C, strain rad23, stronger effect = lower value",0.986 (inactive)
same,normalized growth,"locus YEL061C, strain CIN8 (second series), stronger effect = lower value",0.99 (inactive)
same,normalized growth,"locus YEL061C, strain CIN8, stronger effect = lower value",0.978 (inactive)
same,normalized growth,"locus YER015W, strain faa2, stronger effect = lower value",0.99 (inactive)
same,normalized growth,"locus YER016W, strain bim1, stronger effect = lower value",0.983 (inactive)
same,normalized growth,"locus YER110C, stronger effect = lower value",0.962 (inactive)
same,normalized growth,"locus YER111C, strain swi4, stronger effect = lower value",0.983 (inactive)
same,normalized growth,"locus YER155C, strain BEM2 (second series), stronger effect = lower value",0.982 (inactive)
same,normalized growth,"locus YER155C, strain BEM2, stronger effect = lower value",1.02 (inactive)
same,normalized growth,"locus YER167W, strain BCK2, stronger effect = lower value",1 (inactive)
same,normalized growth,"locus YFR010W, strain ubp6, stronger effect = lower value",0.944 (inactive)
same,normalized growth,"locus YGL078C, strain dbp3, stronger effect = lower value",0.98 (inactive)
same,normalized growth,"locus YGL086W, strain mad1, stronger effect = lower value",0.932 (inactive)
same,normalized growth,"locus YGL167C, strain pmr1, stronger effect = lower value",0.988 (inactive)
same,normalized growth,"locus YGL173C, strain kem1, stronger effect = lower value",0.975 (inactive)
same,normalized growth,"locus YGL227W, strain vid30, stronger effect = lower value",1 (inactive)
same,normalized growth,"locus YGL240W, strain doc1, stronger effect = lower value",0.956 (inactive)
same,normalized growth,"locus YGL248W, strain PDE1, stronger effect = lower value",0.923 (inactive)
same,normalized growth,"locus YGL253W, strain hxk2, stronger effect = lower value",0.99 (inactive)
same,normalized growth,"locus YGR135W, strain pre9, stronger effect = lower value",0.947 (inactive)
same,normalized growth,"locus YGR252W, strain gcn5, stronger effect = lower value",0.802 (inactive)
same,normalized growth,"locus YHR013C, strain ard1, stronger effect = lower value",0.951 (inactive)
same,normalized growth,"locus YHR027C, strain rpn1, stronger effect = lower value",0.983 (inactive)
same,normalized growth,"locus YHR030C, strain SLT2, stronger effect = lower value",0.98 (inactive) and 1.06 (inactive)
same,normalized growth,"locus YHR079C, strain IRE1 (second series), stronger effect = lower value",0.988 (inactive)
same,normalized growth,"locus YHR079C, strain IRE1, stronger effect = lower value",1.05 (inactive)
same,normalized growth,"locus YHR094C, strain hxt1, stronger effect = lower value",0.99 (inactive)
same,normalized growth,"locus YHR129C, strain ARP1, stronger effect = lower value",0.93 (inactive)
same,normalized growth,"locus YHR142W, strain chs7, stronger effect = lower value",0.973 (inactive)
same,normalized growth,"locus YHR200W, strain rpn10, stronger effect = lower value",0.958 (inactive)
same,normalized growth,"locus YIL066C, strain RNR3, stronger effect = lower value",0.873 (inactive)
same,normalized growth,"locus YIL073C, strain SPO22, stronger effect = lower value",0.702 (inactive)
same,normalized growth,"locus YIL125W, strain kgd1, stronger effect = lower value",0.97 (inactive)
same,normalized growth,"locus YIR030C, strain dcg1, stronger effect = lower value",0.997 (inactive)
same,normalized growth,"locus YJL092W, strain hpr5, stronger effect = lower value",0.994 (inactive)
same,normalized growth,"locus YJL095W, strain BCK1 (second series), stronger effect = lower value",0.996 (inactive)
same,normalized growth,"locus YJL095W, strain BCK1, stronger effect = lower value",0.733 (active) and 1.08 (inactive)
same,normalized growth,"locus YJL115W, strain asf1, stronger effect = lower value",0.971 (inactive)
same,normalized growth,"locus YJL129C, strain trk1, stronger effect = lower value",0.912 (inactive)
same,normalized growth,"locus YJL134W, strain LCB3, stronger effect = lower value",0.986 (inactive)
same,normalized growth,"locus YJL154C, strain vps35, stronger effect = lower value",0.984 (inactive)
same,normalized growth,"locus YJL164C, strain tpk1, stronger effect = lower value",0.985 (inactive)
same,normalized growth,"locus YJL166W, strain qcr8, stronger effect = lower value",0.994 (inactive)
same,normalized growth,"locus YJL168C, strain set2, stronger effect = lower value",0.981 (inactive)
same,normalized growth,"locus YJL187C, strain SWE1 (second series), stronger effect = lower value",0.844 (active)
same,normalized growth,"locus YJL187C, strain SWE1, stronger effect = lower value",0.975 (inactive)
same,normalized growth,"locus YJR043C, strain POL32, stronger effect = lower value",0.921 (inactive)
